Laboratory results: PubChem BioAssay (NCI)
About 83,000 compounds went through this panel and 20% of them were active in at least one assay; those are over-represented in the sample as a whole.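 The endpoint reported here, percent growth, reads 100 for growth as untreated, 0 for no net growth and -100 for all cells dead.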 Activity calls are given as the source filed them. How the source made its calls: active means growth percent below 10; inactive means the rest.

Columns and labels:
Test in all cases: NCI-60 one-dose screen, 48 h (100 = growth as untreated, 0 = no growth, -100 = all killed)
NCI-H23 lung = conditions: 10 µM unless noted
NCI-H226 lung = conditions: 10 µM unless noted
NCI-H322M lung = conditions: 10 µM unless noted
NCI-H460 lung = conditions: 10 µM unless noted
HOP-92 NSCLC = conditions: 10 µM
NCI-H522 lung = conditions: 10 µM
A549/ATCC NSCLC = conditions: 10 µM unless noted
786-0 renal = conditions: 10 µM unless noted
COLO 205 colon = conditions: 10 µM unless noted
DU-145 prostate = conditions: 10 µM unless noted
K-562 leukemia = conditions: 10 µM unless noted
MDA-MB-231 breast = conditions: 10 µM unless noted
RXF 393 renal = conditions: 10 µM unless noted
SF-268 CNS = conditions: 10 µM unless noted
SF-295 CNS = conditions: 10 µM unless noted
SF-539 CNS = conditions: 10 µM unless noted
UACC-257 melanoma = conditions: 10 µM unless noted
M14 melanoma = conditions: 10 µM unless noted
MALME-3M melanoma = conditions: 10 µM unless noted

Measured: growth

COc1ccc(C2=NN(C(=O)c3cc(-c4ccc(C)cc4)nc4ccccc34)C(c3cc(-c4ccccc4)nn3-c3ccccc3)C2)cc1 (stereo not given)
inactive: NCI-H23 lung 90.4% | NCI-H226 lung 83.4% | NCI-H322M lung 84.6% | NCI-H460 lung 74.5% | HOP-92 NSCLC 86.6% | NCI-H522 lung 82.9% | A549/ATCC NSCLC 89.1% | 786-0 renal 95.6% | COLO 205 colon 106% | DU-145 prostate 91.2% | K-562 leukemia 84.1% | MDA-MB-231 breast 99.1% | RXF 393 renal 95.2% | SF-268 CNS 77.1% | SF-295 CNS 86.7% | SF-539 CNS 105% | UACC-257 melanoma 96.8% | M14 melanoma 83.4%

N=C(N)c1ccc(-c2ccc(-c3ccc(Cl)cc3)s2)s1
active: NCI-H23 lung -69.9% | NCI-H226 lung -53.3% | NCI-H322M lung -74.9% | NCI-H460 lung -66.2% | HOP-92 NSCLC -71.6% | NCI-H522 lung -2.36% | A549/ATCC NSCLC -69.1% | 786-0 renal -62.6% | DU-145 prostate -87.8% | K-562 leukemia -45.8% | MALME-3M melanoma -29.9% | MDA-MB-231 breast -80.5% | RXF 393 renal -85% | SF-268 CNS -68.6% | SF-295 CNS -68.8% | SF-539 CNS -86.7% | UACC-257 melanoma -37.7% | M14 melanoma -72.7%

C[C@@H](c1ccc2c(c1)[nH]c1ccc(Cl)cc12)c1nc2ccccc2[nH]1
inactive: NCI-H23 lung 91.2% | NCI-H226 lung 95.3% | NCI-H322M lung 87.3% | NCI-H460 lung 101% | HOP-92 NSCLC 120% | NCI-H522 lung 78.7% | A549/ATCC NSCLC 104% | 786-0 renal 103% | COLO 205 colon 123% | DU-145 prostate 103% | K-562 leukemia 82% | MDA-MB-231 breast 88.1% | RXF 393 renal 105% | SF-268 CNS 87.3% | SF-295 CNS 93.5% | SF-539 CNS 98.7% | UACC-257 melanoma 106% | M14 melanoma 111%

COc1ccc(Cn2cc3c(c2-c2ccccc2)CCc2cnoc2-3)cc1N
active: NCI-H460 lung -4.24% | COLO 205 colon -24.7% | SF-295 CNS -19.7% | SF-539 CNS -13.1%
inactive: NCI-H23 lung 20.5% | NCI-H226 lung 13% | NCI-H322M lung 35% | HOP-92 NSCLC 64.1% | NCI-H522 lung 33.8% | A549/ATCC NSCLC 29.4% | 786-0 renal 38.8% | DU-145 prostate 13.7% | K-562 leukemia 14.8% | MDA-MB-231 breast 15.2% | RXF 393 renal 15.2% | SF-268 CNS 28.7% | UACC-257 melanoma 63.2% | M14 melanoma 18.2%

COc1ccccc1Cn1cc2c(c1)-c1oncc1CC2
inactive: NCI-H23 lung 20.6% | NCI-H226 lung 38.9% | NCI-H322M lung 24% | HOP-92 NSCLC 80.3% | NCI-H522 lung 43.3% | A549/ATCC NSCLC 28.9% | 786-0 renal 38.6% | DU-145 prostate 22.5% | K-562 leukemia 15.9% | MDA-MB-231 breast 16.5% | SF-268 CNS 35.2% | UACC-257 melanoma 66.7% | M14 melanoma 14.4%
active: NCI-H460 lung 4.04% | COLO 205 colon -28.2% | RXF 393 renal 4.54% | SF-295 CNS -28.8% | SF-539 CNS -13.8%

CC1(c2ccc(Br)cc2)NC(=O)NC1=O (stereo not given)
inactive: NCI-H23 lung 105% | NCI-H226 lung 110% | NCI-H322M lung 103% | NCI-H460 lung 104% | HOP-92 NSCLC 89.6% | NCI-H522 lung 102% | A549/ATCC NSCLC 93.3% | 786-0 renal 96% | COLO 205 colon 113% | DU-145 prostate 111% | MALME-3M melanoma 113% | MDA-MB-231 breast 105% | RXF 393 renal 112% | SF-268 CNS 98.4% | SF-295 CNS 110% | SF-539 CNS 100% | UACC-257 melanoma 98.4% | M14 melanoma 103%

COc1ccc(C2=C/C(=C\c3ccc(Cl)cc3)C(=O)NN2C(=S)NN)cc1
inactive: NCI-H23 lung 92.5% | NCI-H226 lung 87.6% | NCI-H322M lung 102% | NCI-H460 lung 102% | HOP-92 NSCLC 74% | NCI-H522 lung 83.9% | A549/ATCC NSCLC 101% | 786-0 renal 104% | COLO 205 colon 114% | DU-145 prostate 108% | K-562 leukemia 93.9% | MDA-MB-231 breast 96.1% | RXF 393 renal 105% | SF-268 CNS 95.8% | SF-295 CNS 96.3% | SF-539 CNS 111% | UACC-257 melanoma 104% | M14 melanoma 99.5%

COc1cccc(Cn2cc3c(c2)-c2oncc2CC3)c1
active: NCI-H460 lung 1.35% | COLO 205 colon 9.83% | MDA-MB-231 breast 5.68% | RXF 393 renal 8.73% | SF-295 CNS -29.1% | SF-539 CNS -7.13%
inactive: NCI-H23 lung 16.3% | NCI-H226 lung 13.8% | NCI-H322M lung 19.2% | HOP-92 NSCLC 97.1% | NCI-H522 lung 29.5% | A549/ATCC NSCLC 28.3% | 786-0 renal 30.2% | DU-145 prostate 11.3% | K-562 leukemia 13.6% | SF-268 CNS 37.6% | UACC-257 melanoma 73.1% | M14 melanoma 12.5%

COc1ccc(Cn2cc3c(c2-c2ccccc2)CCc2cnoc2-3)cc1OC
inactive: NCI-H23 lung 26.3% | NCI-H226 lung 57.3% | NCI-H322M lung 44.8% | HOP-92 NSCLC 61.1% | NCI-H522 lung 35.1% | A549/ATCC NSCLC 41.3% | 786-0 renal 39.7% | DU-145 prostate 21.3% | K-562 leukemia 14.1% | MDA-MB-231 breast 35% | RXF 393 renal 13.1% | SF-268 CNS 47.1% | UACC-257 melanoma 61.9% | M14 melanoma 30.5%
active: NCI-H460 lung 7.98% | COLO 205 colon 8.16% | SF-539 CNS -22.1%

O=C(O)c1occ(Cl)c1Cl
inactive: NCI-H23 lung 112% | NCI-H226 lung 114% | NCI-H322M lung 116% | NCI-H460 lung 118% | HOP-92 NSCLC 95.3% | NCI-H522 lung 116% | A549/ATCC NSCLC 97.8% | 786-0 renal 111% | COLO 205 colon 114% | DU-145 prostate 114% | K-562 leukemia 101% | MDA-MB-231 breast 110% | RXF 393 renal 108% | SF-268 CNS 113% | SF-295 CNS 101% | SF-539 CNS 111% | UACC-257 melanoma 108% | M14 melanoma 114%

COc1ccc(Cn2cc3c(c2-c2ccc(O)cc2)CCc2cnoc2-3)cc1
inactive: NCI-H23 lung 20.5% | NCI-H226 lung 24.1% | NCI-H322M lung 18.8% | HOP-92 NSCLC 93.1% | NCI-H522 lung 35.7% | A549/ATCC NSCLC 32.3% | 786-0 renal 28.9% | DU-145 prostate 20.2% | K-562 leukemia 12% | MDA-MB-231 breast 18% | SF-268 CNS 45.5% | UACC-257 melanoma 70.8%
active: NCI-H460 lung 1.39% | COLO 205 colon -17.6% | RXF 393 renal 6.55% | SF-295 CNS -24.6% | SF-539 CNS -16.2% | M14 melanoma 9.96%

COc1ccc2sc(-n3nc4nc5n(c(=O)c4c3N)-c3ccccc3Sc3ccccc3-5)nc2c1
inactive: NCI-H23 lung 79.2% | NCI-H226 lung 81.4% | NCI-H322M lung 75.4% | NCI-H460 lung 84.9% | HOP-92 NSCLC 74.1% | NCI-H522 lung 75.6% | A549/ATCC NSCLC 68% | 786-0 renal 91.2% | COLO 205 colon 64.7% | DU-145 prostate 99.7% | K-562 leukemia 47.9% | MDA-MB-231 breast 47.5% | RXF 393 renal 93.8% | SF-268 CNS 86.8% | SF-295 CNS 65.8% | SF-539 CNS 104% | UACC-257 melanoma 89.6% | M14 melanoma 77.1%

c1ccc(-c2cn3ccnc3c(-c3ccc4ncn(C5CCCCC5)c4c3)n2)cc1
inactive: NCI-H23 lung 54.7% | NCI-H226 lung 66.1% | NCI-H322M lung 94.8% | NCI-H460 lung 62.2% | HOP-92 NSCLC 46.3% | NCI-H522 lung 41.9% | A549/ATCC NSCLC 66.7% | 786-0 renal 63.2% | COLO 205 colon 79.3% | DU-145 prostate 70.7% | K-562 leukemia 29.4% | MDA-MB-231 breast 58.5% | RXF 393 renal 55% | SF-268 CNS 78.2% | SF-295 CNS 60.2% | SF-539 CNS 72.2% | UACC-257 melanoma 94.8% | M14 melanoma 61.8%

O=S(=O)(O)c1ccc2c(c1)Sc1cc(S(=O)(=O)O)ccc1O2
inactive: NCI-H23 lung 109% | NCI-H226 lung 118% | NCI-H322M lung 118% | NCI-H460 lung 118% | HOP-92 NSCLC 98.5% | NCI-H522 lung 107% | A549/ATCC NSCLC 99.5% | 786-0 renal 108% | COLO 205 colon 111% | DU-145 prostate 116% | K-562 leukemia 100% | MDA-MB-231 breast 101% | RXF 393 renal 116% | SF-268 CNS 112% | SF-295 CNS 103% | SF-539 CNS 117% | UACC-257 melanoma 108% | M14 melanoma 107%

O=c1oc2ccc3ccccc3c2cc1-c1ccnc2[nH]c(=S)[nH]c(=O)c12
inactive: NCI-H23 lung 94.7% | NCI-H226 lung 94.5% | NCI-H322M lung 92.9% | NCI-H460 lung 103% | HOP-92 NSCLC 88.3% | NCI-H522 lung 88% | A549/ATCC NSCLC 97% | 786-0 renal 97.5% | COLO 205 colon 111% | DU-145 prostate 106% | K-562 leukemia 93.4% | MDA-MB-231 breast 87.4% | RXF 393 renal 118% | SF-268 CNS 98.7% | SF-295 CNS 101% | SF-539 CNS 103% | UACC-257 melanoma 98.9% | M14 melanoma 105%

CCOC(=O)C1=NN(c2ccccc2)C2=NC(=O)/C(=C\c3cn(-c4ccccc4)nc3-c3cc4ccccc4o3)C(=O)N12
inactive: NCI-H23 lung 95.4% | NCI-H226 lung 84.7% | NCI-H322M lung 89.6% | NCI-H460 lung 97% | HOP-92 NSCLC 63.5% | NCI-H522 lung 89.5% | A549/ATCC NSCLC 96.8% | 786-0 renal 99.9% | COLO 205 colon 109% | DU-145 prostate 109% | K-562 leukemia 74.9% | MDA-MB-231 breast 78.7% | RXF 393 renal 124% | SF-268 CNS 105% | SF-295 CNS 108% | SF-539 CNS 114% | UACC-257 melanoma 102% | M14 melanoma 101%

COc1ccc(CN2C(=O)/C(=C\C(=O)c3ccc(OCCN4CCCCC4)cc3)c3ccccc32)cc1
active: K-562 leukemia 2.32%
inactive: NCI-H23 lung 74.5% | NCI-H226 lung 89.6% | NCI-H322M lung 91.4% | NCI-H460 lung 94.7% | HOP-92 NSCLC 39% | NCI-H522 lung 26% | A549/ATCC NSCLC 96.4% | 786-0 renal 37.4% | COLO 205 colon 76.7% | DU-145 prostate 66% | MDA-MB-231 breast 84.8% | RXF 393 renal 61.7% | SF-268 CNS 82.7% | SF-295 CNS 91.5% | SF-539 CNS 86.4% | UACC-257 melanoma 99% | M14 melanoma 72.1%
